Compound activity: PubChem BioAssay, National Center for Advancing Translational Sciences (NCATS)
Luciferase inh – blocks purified firefly luciferase enzyme activity | P08659 | purified P. pyralis luciferase, luminescence, biochemical | Potency, µM (titrated, usually from 115 µM), most hits filed as inhibitors | 76,000 tested, 2.5% active | AID 1347043; also: nearly all actives have a fitted effect of over 65% in size
Target sequence (P08659 whole entry, looked up): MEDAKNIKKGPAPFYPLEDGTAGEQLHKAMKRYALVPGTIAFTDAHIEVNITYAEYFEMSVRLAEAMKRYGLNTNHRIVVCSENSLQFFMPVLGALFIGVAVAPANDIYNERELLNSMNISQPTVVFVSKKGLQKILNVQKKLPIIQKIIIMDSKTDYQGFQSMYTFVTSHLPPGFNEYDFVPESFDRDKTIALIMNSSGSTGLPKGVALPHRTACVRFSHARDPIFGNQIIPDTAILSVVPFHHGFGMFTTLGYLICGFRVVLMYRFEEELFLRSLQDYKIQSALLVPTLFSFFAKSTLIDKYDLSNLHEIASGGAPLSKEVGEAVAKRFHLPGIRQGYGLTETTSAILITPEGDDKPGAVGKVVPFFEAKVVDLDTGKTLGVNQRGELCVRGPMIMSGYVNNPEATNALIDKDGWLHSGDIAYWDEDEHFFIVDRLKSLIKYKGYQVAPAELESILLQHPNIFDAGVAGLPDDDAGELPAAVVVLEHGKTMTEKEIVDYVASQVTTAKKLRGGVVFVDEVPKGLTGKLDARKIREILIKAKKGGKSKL
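Cell-free enzyme assay, 10nM P. pyralis luciferase, luciferin and ATP each at 10uM. Inhibition profiled over a 6-point titration, read as luminescence.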
NIH3T3 tox – cytotoxic compounds in NIH 3T3 cells; NIH 3T3 viability, CellTiter-Glo ATP luminescence, 48-72 h; Potency, µM (titrated, usually from 96.7 µM), most hits filed as inhibitors; 94,000 tested, 4.3% active; AID 1345082; also: nearly all actives have a fitted effect of over 55% in size
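Cytotoxicity was measured by CellTiter-Glo ATP luminescence after 48 or 72 h compound exposure at 37 °C. Mouse NIH 3T3 fibroblasts were seeded at 400 cells/well and dosed by 23 nL pin transfer.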
HEK293 tox – HEK 293 cell cytotoxicity; HEK 293 viability, ATP luminescence (CellTiter-Glo), 48-72 h; Potency, µM (series often up to 115 µM), hits mostly inhibitors; 94,000 tested, 6.6% active; AID 1345083; also: nearly all actives have a fitted effect of over 60% in size
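HEK 293 cells seeded at 250 cells/well were exposed to compound for 48 or 72 hr at 37 degree Celsius. Viability taken as ATP content by CellTiter-Glo luminescence.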
NPR1 antag – human Npr1 receptor antagonism; P16066; HEK293 hNpr1 GloSensor cGMP, ANP-stimulated luminescence; Potency, µM (series often up to 46.3 µM), actives largely listed as inhibitors; 76,000 tested, 1.6% active; AID 1347048; calls by dose curve; also: nearly all actives have a fitted effect of over 60% in size
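HEK293 cells stably expressing human Npr1 and cGMP GloSensor pGS-40F, loaded 2 h with 2% GloSensor reagent, given compound 30 min at room temperature. Luminescence read before and 20 min after 0.1 nM hNppA.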
GPT2 inh – inhibitors of human GPT2 alanine aminotransferase | Q8TD30 | Recombinant GPT2, coupled pyruvate oxidase/HRP Amplex Red fluorescence | Potency, µM (highest dose often 57.7 µM), most hits filed as inhibitors | 100,000 tested, 0.25% active; also: nearly all actives have a fitted effect of over 60% in size
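Fluorescence of coupled pyruvate oxidase/HRP/Amplex Red system (50uM Amplex, 30 min, dark) reports pyruvate formed by GPT2. Enzyme reaction: 10ng/uL GPT2, 2mM L-alanine, 250uM a-KG, 30 min room temperature, pH 7.5; 50uM AOA control.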
NPR1 antag cnf – hNpr1 antagonism, confirmation assay; shares compounds with NPR1 antag; HEK293 hNpr1 cGMP GloSensor luminescence, ANP-stimulated; Potency, µM (series often up to 57.6 µM), actives largely listed as inhibitors; 1,400 tested, 76% active; AID 1347044; calls by dose curve; also: nearly all actives have a fitted effect of over 70% in size
Npr2 selectivity – selectivity test of Npr1 antagonists against human Npr2; shares compounds with NPR1 antag; Potency, µM (titrated, usually from 57.6 µM), hits mostly inhibitors; AID 1347046; 1,400 tested, 67% active; HEK293 hNpr2 GloSensor cGMP luminescence, CNP-stimulated; calls by dose curve; also: nearly all actives have a fitted effect of over 70% in size
FLuc inh counter – counter-screen for Npr1 antagonists: firefly luciferase inhibitors. shares compounds with NPR1 antag. purified FLuc enzyme, luminescence, Km substrate. Potency, µM (top dose mostly 57.6 µM), hits mostly inhibitors. 1,400 tested, 0.7% active
GloSensor cGMP – counter-screen for Npr1 antagonists: GloSensor control cell line | shares compounds with NPR1 antag | HEK293 GloSensor cGMP, SNP-stimulated, luminescence | Potency, µM (titrated, usually from 57.6 µM), actives largely listed as inhibitors | 1,400 tested, 69% active; calls by dose curve; also: nearly all actives have a fitted effect of over 70% in size
Numbers stand for hits; n = inactive; u = inconclusive; x = not tested or not shown. Most compounds without a hit are left out; they make up all but 10% or so of the library. Unless noted, calls follow the shape of the dose curve; as a rule, active = well fitted curve in the direction sought with a large enough effect; inconclusive = small, poorly fitted or top-dose-only effect, or another doubt; inactive = no such curve, though single readings can be large; an effect the other way counts as inactive or inconclusive.

SMILES	Luciferase inh	NIH3T3 tox	HEK293 tox	NPR1 antag	GPT2 inh	NPR1 antag cnf	Npr2 selectivity	FLuc inh counter	GloSensor cGMP
COc1ccc(C(=O)N2CCC(c3n[nH]c(=O)n3Cc3ccc(F)cc3)CC2)cc1F	n	u	n	n	n	x	x	x	x
Cc1ccc(CN2C[C@@H](CO)[C@H](c3nc(-c4ccncc4)no3)C2)cc1	n	u	u	11µM	n	24µM	24µM	n	24µM
Cc1cccc(CN2CCCn3nc(C)c(-c4ccccc4-c4ccccc4)c32)n1	n	13µM	u	16µM	n	11µM	28µM	n	7.9µM
COCCNC(=O)C1CC(=O)N(C2CN(Cc3cccc(F)c3)C2)C1 (stereo not drawn)	x	n	n	x	n	x	x	x	x
CCn1ncc(NC(=O)Cn2ncc3cc(-c4cccc(OC)c4)ccc32)n1	u	n	n	u	n	x	x	x	x
O=C(CN1C(=O)NC(c2ccc(Cl)cc2)C2=C1COC2=O)Nc1ccc(Br)cc1F (stereo not drawn)	n	28µM	35µM	u	n	24µM	u	n	27µM
COc1ccc(C2(C(=O)N3CCCC(C(=O)NCc4ccccc4)CCNC(=O)CC3)CC2)cc1 (stereo not drawn)	n	n	n	n	n	x	x	x	x
CC1=C[C@@H](CNS(C)(=O)=O)[C@H](C(C)C)C[C@H]1Cc1nc2ccccc2n1C	n	u	u	28µM	u	35µM	28µM	n	31µM
Cc1nn(Cc2ccccc2)c(C)c1[C@@H]1C=C[C@@H](NS(=O)(=O)c2cccs2)C1	n	u	u	u	n	u	u	n	u
CC(C)c1nncn1C1CCN(S(=O)(=O)c2cccc(Cl)c2)CC1	n	n	n	u	n	u	u	n	24µM
Cc1cc(=O)n(CC(=O)Nc2cccc(C(F)(F)F)c2)c(N2CCC(C)CC2)n1	n	22µM	35µM	10µM	n	12µM	14µM	n	11µM
Cc1cnc(CN(C)Cc2cn(-c3ccccc3)nn2)[nH]1	n	n	n	n	n	x	x	x	x
COCCN1Cc2ccc(NCc3ccccc3)nc2C(C)(C(=O)NC2COC2)C1 (stereo not drawn)	n	u	u	n	n	x	x	x	x
O=C1Nc2ccccc2CC12CCCN2Cc1ccc(Cl)cc1 (stereo not drawn)	x	n	u	x	n	x	x	x	x
Cc1nn2c(c1-c1ccccc1[S+](C)(=O)[O-])N(CCCc1ccccc1)CCC2	n	u	u	18µM	n	5.6µM	25µM	n	4.4µM
Fc1ccc(-c2nc(CC3CCNC3)no2)cc1 (stereo not drawn)	n	n	n	n	n	x	x	x	x
COc1cc(CN2CCC(C)(NC(C)=O)CC2)cc(-c2ccncc2)c1	x	x	x	x	x	22µM	8.9µM	n	n
O=C1NC(=NC2CCCCC2)C2(CCN(Cc3ccccc3)C2)N1c1cccnc1 (stereo not drawn)	x	u	n	x	n	x	x	x	x
CC(C)c1noc(-c2cn(C3CCN(C(=O)c4cccc(Cl)c4)C3)nn2)n1 (stereo not drawn)	n	u	u	u	n	24µM	27µM	n	22µM
CC(C)(C)CC(=O)N[C@H]1C[C@@H](Cc2cc(COc3ccccc3)on2)C1(C)C	n	u	u	14µM	n	13µM	16µM	n	14µM
CCOC(=O)CCNc1cc(N2CCc3ccccc3CC2)nc(-c2cccnc2)n1	x	x	x	x	n	x	x	x	x
COc1ccccc1-c1cc(C(=O)NCc2ccc(Cl)cc2)nn2cnnc12	x	u	u	x	n	x	x	x	x
CCN1c2cc(C(=O)Nc3ccc(Br)cc3)ccc2C(=O)N2CCCC21 (stereo not drawn)	n	n	n	n	n	x	x	x	x
Cc1ccc2cc(CCC(=O)NCc3ccco3)c(=O)[nH]c2c1	n	n	n	n	n	x	x	x	x
COc1ccc(-c2cc(N3CCCN(C(=O)c4ccc(F)c(Cl)c4)CC3)n[nH]2)cc1	n	u	u	u	n	17µM	14µM	n	n
SMILES	Luciferase inh	NIH3T3 tox	HEK293 tox	NPR1 antag	GPT2 inh	NPR1 antag cnf	Npr2 selectivity	FLuc inh counter	GloSensor cGMP
Cc1cccc(NC(=O)Cn2c(N(C)Cc3ccccc3)nc(C)cc2=O)c1	n	u	u	20µM	n	22µM	22µM	n	22µM
O=C1COC[C@H]([C@H](O)c2ccc(NC(=O)c3ccc(C(F)(F)F)cc3)cc2)N1	u	n	u	n	n	x	x	x	x
CC(=O)N1CCC(N2C(=O)c3c(c(C)nn3-c3ccccc3)C2C)CC1 (stereo not drawn)	x	u	n	x	x	x	x	x	x
Cc1ccc(S(=O)(=O)N2CCCC(Cn3c(C)nc4cccnc43)C2)c(C)c1 (stereo not drawn)	n	u	u	u	n	x	x	x	x
CCOC(=O)C1(Cc2ccccc2F)CCCN(C(=O)C2=C(C)OCCO2)C1 (stereo not drawn)	n	n	u	n	n	x	x	x	x
CSc1cccc(NC(=O)Cn2c(N3CCC(C)CC3)nc(C)cc2=O)c1	n	11µM	11µM	11µM	n	12µM	14µM	n	9.7µM
COCc1ccc2c(c1)c(OC(C)(C)C(=O)NCCN1CCOCC1)nn2Cc1ccccc1	n	u	u	n	n	x	x	x	x
COc1ncccc1-c1nc(-c2c(C)noc2C)cc2[nH]c(C)cc12	n	u	u	n	n	x	x	x	x
Fc1ccc(-c2nnc3ccc(Nc4ccc(N5CCOCC5)cc4)nn23)nc1	n	u	u	n	u	x	x	x	x
Nc1ncccc1CN1CCC2(CC1)COCCN2C(=O)OCc1ccccc1	n	u	u	7.9µM	n	11µM	11µM	n	11µM
O=C(C[C@@H]1CCNC[C@@H]1Cc1cc(CC2CCCCC2)on1)NCc1ccccc1	n	32µM	u	14µM	n	20µM	28µM	n	18µM
COc1ccc(CN2CCN3C(=O)N(Cc4ccc(OC)cc4)C[C@H]3C2)cc1	n	u	u	14µM	n	13µM	18µM	n	14µM
Cc1nn2c(c1-c1ccccc1OCc1ccccc1)N(C(=O)Cc1ccc3c(c1)OCO3)CCC2	n	13µM	79µM	8.9µM	n	11µM	6.1µM	n	n
Cc1cccc2c1nc1n2[C@@H](CNC2CCN(C)CC2)COC1	n	n	n	n	n	x	x	x	x
O=C(N1CCOCC1)N1C2CCC1CN(c1ccc(C(F)(F)F)cc1)C2	x	14µM	u	x	n	22µM	22µM	n	19µM
